Hits are enriched below; roughly 19% of the tested compounds scored in any of these assays.
ELG1 repair inh = qHTS screen for small molecules that inhibit ELG1-dependent DNA repair in human embryonic kidney (HEK293T) cells expressing luciferase-tagged ELG1 | 2.3% of 330,000 active | Potency, µM (titrated, usually from 46.1 µM), for inactives: top-dose activity change, negative = inhibition, actives largely listed as inhibitors | HEK293T ELG1-luciferase reporter, luminescence, 16 h; DNA damage induced by 5-fluorouridine; further: potency means the concentration at half of the fitted maximal effect; nearly all actives have a fitted effect of over 55% in size
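Overnight (16 hr) co-exposure of 2,000 cells/well to 5-fluorouridine and compound at 37 °C preceded detection. Luciferase was quantified via ONE-Glo luminescence; loss of signal denotes inhibition.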
TDP1 cell CPT = qHTS for Inhibitors of human tyrosyl-DNA phosphodiesterase 1 (TDP1): qHTS in cells in presence of CPT. 12% of 420,000 active. chicken DT40 Tdp1-/-;hTDP1 cells + 20 nM CPT, ATP luminescence, 48 h. Potency, µM (top dose mostly 46.2 µM), inactives show at the top dose activity change, negative = growth inhibition, usual class: inhibitors; further: potency means the concentration at half of the fitted maximal effect; nearly all actives have a fitted effect of over 55% in size
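Chicken DT40 Tdp1-/- cells stably complemented with human TDP1 were seeded at 400 cells/well in medium containing 20 nM camptothecin, exposed to pin-transferred compounds, and grown at 37 °C for at least 48 hr. Viability was read as ATP luminescence.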
IL1B secr inh = qHTS for Inhibitors of Inflammasome Signaling: IL-1-beta AlphaLISA Primary Screen. THP-1 LPS/ATP IL-1B secretion, AlphaLISA, 16 h; active compounds read low. activity change, % at 57.5 µM. 4.7% of 360,000 active. AID 743279, 2014; in the data active means activity change below about -50%; inconclusive means mostly about -30% to -49%
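THP-1 cells pretreated 1 hr with compounds (up to 57.5 uM final), then stimulated with LPS (250 ng/mL final) plus ATP (1.25 mM final); secreted IL-1B measured by AlphaLISA after 16 hr, decreased signal indicating inhibition.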
HT1080 IDH1KD tx = qHTS for induction of synthetic lethality in tumor cells producing 2HG: qHTS for the HT-1080-IDH1KD cell line; HT-1080 IDH1 knockdown viability, ATP luminescence, 48 h; 2% of 360,000 active; AID 686971, 2013; Potency, µM (titrated, usually from 46.1 µM), for the others: at the highest dose activity, negative = toxicity, most hits filed as cytotoxic;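 further: potency means the concentration at half of the fitted maximal effect; 0% = DMSO wells and -100% = cell-free medium wells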
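% activity derives from luminescence (CellTiter-Glo), normalised to DMSO and no-cell wells. HT-1080-IDH1KD cells, 750/well, had 48 h compound exposure at 37 °C.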
DT40 TDP1 no CPT = qHTS for Inhibitors of human tyrosyl-DNA phosphodiesterase 1 (TDP1): qHTS in cells in absence of CPT; 15% of 420,000 active; Potency, µM (series often up to 46.2 µM), for inactives: at the highest dose activity change, negative = growth inhibition, hits mostly inhibitors; DT40 Tdp1-/- hTDP1 cells, no CPT, ATP luminescence, 48 h; further: potency means the concentration at half of the fitted maximal effect; nearly all actives have a fitted effect of over 55% in size
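Seeded 400 DT40-hTDP1 cells/well (vehicle DMSO, no 20 nM CPT); pinned compounds; ≥48 hr at 37 °C; CellTiter-Glo luminescence as viability measure.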
HT1080NT lethal = qHTS for induction of synthetic lethality in tumor cells producing 2HG: qHTS for the HT-1080-NT fibrosarcoma cell line. HT-1080-NT fibrosarcoma viability, CellTiter-Glo ATP luminescence, 48 h. Potency, µM (highest dose often 46.1 µM), for the others: top-dose activity, negative = less viability, most hits filed as cytotoxic. 1.6% of 360,000 active. AID 686970, 2013;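 further: NT is the 2HG producing partner of a matched IDH1 knockdown line; potency means the concentration at half of the fitted maximal effect; 0% = DMSO-treated cells and -100% = media-only wells without cells; nearly all actives have a fitted effect of over 55% in size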
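Compounds were tested in concentration-response format on HT-1080-NT cells for 48 hours at 37 degrees C. Cell viability came from CellTiter-Glo luminescence; curves were classified by r2, response magnitude and activity.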
* = called active by the depositor; [ ] = dose if it differs, or a comment. Unless noted, the call rests on the fitted dose curve; in most records, active means well fitted curve in the direction sought with a large enough effect; inconclusive means small, poorly fitted or top-dose-only effect, or another doubt; inactive means no such curve, though single readings can be large; an effect the other way counts as inactive or inconclusive. Unless noted, on the % scale 0 is the no-effect control and ±100 the full control effect.

Results for Cc1c(Cl)cccc1NC(=S)N(CCN(C)C)C(C)c1ccco1 (stereo unspecified) ?
ELG1 repair inh: -1%; TDP1 cell CPT: inconclusive; IL1B secr inh: inconclusive; HT1080 IDH1KD tx: 1%; DT40 TDP1 no CPT: inconclusive; HT1080NT lethal: 1%

What do the screens show for `CCOc1ccc(NC(=O)NCCN2CCN(c3ccccc3F)CC2)cc1`?
ELG1 repair inh: -1%; TDP1 cell CPT: inconclusive; IL1B secr inh: inconclusive; HT1080 IDH1KD tx: 3%; DT40 TDP1 no CPT: inconclusive; HT1080NT lethal: 1%

How did CCOC(=O)[C@]12CCC=C1N(Cc1ccc(Cl)cc1Cl)C(=O)[C@H](CC(=O)N1CCCC1)C2 do in these assays?
TDP1 cell CPT: 16µM*; IL1B secr inh: -19; HT1080 IDH1KD tx: -21%; DT40 TDP1 no CPT: 15µM*; HT1080NT lethal: 1%

How did CCOc1ccc(-c2n[nH]c(=S)c3ccccc23)cc1 do in these assays?
ELG1 repair inh: -2%; TDP1 cell CPT: 23µM*; IL1B secr inh: 35; HT1080 IDH1KD tx: -5%; DT40 TDP1 no CPT: inconclusive; HT1080NT lethal: -16%

What do the screens show for `Cc1ccccc1-n1c(SCc2ccccn2)nc2n[nH]c(C)c2c1=N`?
ELG1 repair inh: inconclusive; TDP1 cell CPT: 21µM*; IL1B secr inh: inconclusive; HT1080 IDH1KD tx: -21%; DT40 TDP1 no CPT: 16µM*; HT1080NT lethal: -18%

Results for CCOc1ccc(NC(=O)c2nc(S(=O)(=O)Cc3ccccc3F)ncc2Cl)cc1 ?
TDP1 cell CPT: 0.37µM*; DT40 TDP1 no CPT: 0.33µM*

What do the screens show for `O=C(COC(=O)CN1C(=O)c2ccccc2C1=O)Nc1ccccc1C(F)(F)F`?
TDP1 cell CPT: -14%; IL1B secr inh: 28; HT1080 IDH1KD tx: 1%; DT40 TDP1 no CPT: -14%; HT1080NT lethal: 0%

Results for CC(=O)c1ccc(OCC(=O)N(CCC2=CCCCC2)c2c(N)n(Cc3ccccc3)c(=O)[nH]c2=O)cc1 ?
ELG1 repair inh: inconclusive; TDP1 cell CPT: 23µM*; IL1B secr inh: 1; HT1080 IDH1KD tx: -1%; DT40 TDP1 no CPT: inconclusive; HT1080NT lethal: 0%

What do the screens show for `CCN(CC)CCCNC(=O)c1cn(CC)c2cc(N3CCN(C(=O)c4ccco4)CC3)c(F)cc2c1=O`?
ELG1 repair inh: 1%; TDP1 cell CPT: -18%; IL1B secr inh: -5; HT1080 IDH1KD tx: 9%; DT40 TDP1 no CPT: 0%; HT1080NT lethal: 4%

Results for O=C(NC(=S)NNC(=O)c1cnccn1)c1ccc(F)cc1 ?
ELG1 repair inh: 5.2µM*; TDP1 cell CPT: 3.3µM*; IL1B secr inh: 85; HT1080 IDH1KD tx: inconclusive; DT40 TDP1 no CPT: 5.2µM*; HT1080NT lethal: inconclusive

How did O=C(Nc1ccc2c(c1)OCO2)Nc1ccc(Cl)cc1Cl do in these assays?
ELG1 repair inh: inconclusive; TDP1 cell CPT: inconclusive; IL1B secr inh: inconclusive; HT1080 IDH1KD tx: -2%; DT40 TDP1 no CPT: inconclusive; HT1080NT lethal: -1%

Results for COC(=O)C1CCN(c2csc3ccc(Cl)cc3c2=O)CC1 ?
TDP1 cell CPT: -29%; DT40 TDP1 no CPT: -21%

How did COc1ccc(-c2csc(-c3c(N)c(C(=O)c4ccccc4)n4ccccc34)n2)cc1OC do in these assays?
TDP1 cell CPT: 4.1µM*; DT40 TDP1 no CPT: 2.3µM*

What do the screens show for `Cn1c2ccccc2c2cc([N+](=O)[O-])ccc21`?
ELG1 repair inh: 0%; TDP1 cell CPT: 10%; IL1B secr inh: -22; HT1080 IDH1KD tx: -16%; DT40 TDP1 no CPT: -26%; HT1080NT lethal: inconclusive

How did COCCNC(=O)c1cn(C2CCN(C3CCCC3)CC2)nn1 do in these assays?
TDP1 cell CPT: 0%[9.04 µM]; DT40 TDP1 no CPT: 6%

How did COc1ccc(CN2Cc3ccccc3OC(c3ccccc3OC)C2)c(O)c1 (stereo unspecified) do in these assays?
TDP1 cell CPT: -1%[9.04 µM]; DT40 TDP1 no CPT: inconclusive

How did COc1ccc(CSc2nnc(-c3ccncc3)n2C)cc1F do in these assays?
ELG1 repair inh: 4%; TDP1 cell CPT: 27%; IL1B secr inh: -6; HT1080 IDH1KD tx: 26%; DT40 TDP1 no CPT: 5%; HT1080NT lethal: 28%

Results for COc1ccccc1N1CCN(c2nc(CNC(=O)C3CC34CCCC4)nc3ccccc23)CC1 (stereo unspecified) ?
TDP1 cell CPT: -13%[9.04 µM]; DT40 TDP1 no CPT: 21µM*

How did CCOc1ccc(S(=O)(=O)NCCc2csc3nc(-c4cccc(C)c4)nn23)cc1 do in these assays?
TDP1 cell CPT: inconclusive; DT40 TDP1 no CPT: 18µM*

How did CC(C)(C)CC(C)(C)N=C1Nc2ccc([N+](=O)[O-])cc2N[C@]12C[C@H]1CCCC(=O)N3CC[C@@H](C2)[C@@H]13 do in these assays?
TDP1 cell CPT: 18µM*; DT40 TDP1 no CPT: 11µM*

How did Cc1cccc(NC(=S)NC2CCCCC2)n1 do in these assays?
ELG1 repair inh: 11%; TDP1 cell CPT: 26µM*; IL1B secr inh: 45; HT1080 IDH1KD tx: -20%; DT40 TDP1 no CPT: inconclusive; HT1080NT lethal: inconclusive

Results for CCCN(CCC)c1nc(N(CCC)CCC)[nH]c(=O)n1 ?
ELG1 repair inh: inconclusive; TDP1 cell CPT: 23µM*; IL1B secr inh: 13; HT1080 IDH1KD tx: 3%; DT40 TDP1 no CPT: 18µM*; HT1080NT lethal: inconclusive

How did c1nc(NC2CCNCC2)c2cc(-c3ccc4c(c3)OCO4)ccc2n1 do in these assays?
TDP1 cell CPT: inconclusive; DT40 TDP1 no CPT: 15µM*

How did CC(=O)Nc1sc(C)c(C)c1C(=O)Nc1ccc(C)cc1 do in these assays?
ELG1 repair inh: 18%; TDP1 cell CPT: -1%; IL1B secr inh: 38; HT1080 IDH1KD tx: 15%; DT40 TDP1 no CPT: -19%; HT1080NT lethal: 7%

Screening data: PubChem BioAssay, National Center for Advancing Translational Sciences (NCATS)
